# Screening results deposited in PubChem by several laboratories.
# Only some compounds are listed: those with a hit (about 4.2% of all), similar ones and a draw of the others.
# GDH-TPI counter: inhibits GDH-TPI coupling enzymes, artifact for Mtb FBA screen; GDH-TPI coupled enzyme counterscreen, NADH absorbance; inhibition, % at 4.8 µM; hit rate 1.2% among 360,000;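 further: 0% = DMSO wells and 100% = wells lacking the enzyme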
# Mtb bLac sens: beta-lactam sensitization of Mtb H37Rv | AID 434955 | hit rate 0.27% among 330,000 | inhibition, % at 25 µM | M. tuberculosis H37Rv growth with meropenem, percent inhibition; call rule not given here;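 further: growth measured after seven days incubation then overnight dye step; 0% = bacteria only wells and 100% = bacteria with antibiotic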
# RecA splice inh: inhibitors of M. tuberculosis RecA intein splicing | P9WHJ3 | cell-free RecA intein splicing, fluorescence | inhibition, % (concentration not given with the values) | hit rate 0.75% among 290,000; in the data active means inhibition above about 30%; inconclusive means no clear call, values can overlap the other calls;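 further: 0% = vehicle wells and 100% = reference inhibitor control wells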
# Target sequence (P9WHJ3 whole entry, looked up, canonical isoform): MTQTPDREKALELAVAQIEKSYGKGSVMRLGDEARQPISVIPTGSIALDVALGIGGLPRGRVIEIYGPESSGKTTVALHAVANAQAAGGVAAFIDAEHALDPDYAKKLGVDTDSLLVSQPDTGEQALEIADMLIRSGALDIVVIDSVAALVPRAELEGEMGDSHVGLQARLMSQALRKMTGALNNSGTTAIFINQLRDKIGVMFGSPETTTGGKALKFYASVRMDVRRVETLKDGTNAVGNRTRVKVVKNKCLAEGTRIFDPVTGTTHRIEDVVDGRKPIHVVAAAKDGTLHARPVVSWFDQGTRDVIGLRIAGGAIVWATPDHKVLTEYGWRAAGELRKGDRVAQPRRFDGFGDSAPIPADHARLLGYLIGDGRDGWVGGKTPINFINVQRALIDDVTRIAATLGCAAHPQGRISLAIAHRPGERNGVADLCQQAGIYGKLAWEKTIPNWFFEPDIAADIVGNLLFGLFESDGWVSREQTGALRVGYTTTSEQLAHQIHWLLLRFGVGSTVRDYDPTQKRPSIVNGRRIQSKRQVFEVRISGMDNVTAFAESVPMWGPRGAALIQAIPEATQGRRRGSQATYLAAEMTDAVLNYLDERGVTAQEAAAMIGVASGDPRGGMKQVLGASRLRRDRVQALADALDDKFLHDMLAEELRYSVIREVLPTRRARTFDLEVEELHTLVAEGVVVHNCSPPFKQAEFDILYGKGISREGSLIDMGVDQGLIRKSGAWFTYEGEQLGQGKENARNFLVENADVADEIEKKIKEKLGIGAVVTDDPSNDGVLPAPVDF
# Mtb FBA inh: inhibits M. tuberculosis FBA enzyme | AID 588726 | inhibition, % at 1 µM | hit rate 2.3% among 360,000 | purified M. tuberculosis FBA, fluorescence read-out | P9WQA3; in the data active means inhibition above about 27%;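 further: 0% = vehicle and 100% = reference inhibitor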
# CCHFV vOTU inh: blocks the CCHF virus ovarian tumor domain protease; CCHFV vOTU protease, Pep-AMC fluorescence; inhibition, % at 11.5 µM; hit rate 0.55% among 370,000; further: 0% = vehicle wells with enzyme and 100% = no enzyme wells
# GFP chromo cs: counter-screen: blocks GFP chromophore formation; shares compounds with RecA splice inh; cell-free GFP chromophore formation, fluorescence; EC50, µM; hit rate 83% among 2,100; AID 434968; call rule not given here
# * hit, by the source's call; ? = inconclusive; . = no result given. Unless noted, no stated cut-off is given here; in the data, active means inhibition above about 30%; inactive means the rest.
SMILES,GDH-TPI counter,Mtb bLac sens,RecA splice inh,Mtb FBA inh,CCHFV vOTU inh,GFP chromo cs
CCOC(=O)CC[C@@]1(C(=O)OCC)C[C@@H](CC(=O)NCc2cccc3ccccc23)C(=O)N2CCCC=C21,.,.,.,.,0,.
CCOC(=O)CS(=O)(=O)c1nc(-c2ccccc2)cc(C(F)(F)F)n1,-3,93,72*,-8,13,5.9*
Cc1ccc(CN2CCCCC(NC(=O)c3cccc(C(F)(F)F)c3)C2=O)cc1 (stereo not given),.,.,.,.,10,.
Cc1[nH][nH]c(=O)c1C(c1ccc(O)c(Br)c1)c1c(C)[nH][nH]c1=O,1,-2,98*,-2,-7,0.46*
Cc1ccc(O)c(-c2cc(-c3ccccc3F)[nH]n2)c1,-12,76,1,0,19,.
Cc1c(C(=O)NN)nn(-c2ccc(Cl)cc2)c(=O)c1C#N,2,4,43*,-2,17,31*
Cc1ccc(N/N=C2/CCCNC2=O)cc1,9,95,0,-1,9,.
N#Cc1c(N2CCCC2)nc(N)c2c(N)nc(N3CCCC3)cc12,21,5,58*,18,72*,0.24*
Cn1cncc1C#Cc1ccc2cc(C3(O)CCCCC3)oc(=O)c2c1,7,0,.,4,5,.
CC(=O)n1cc(N(C(=O)CCl)c2ccc(Cl)cc2)c2ccccc21,-9,99,59*,1,.,1.3*
CCc1ccc(S(=O)(=O)/N=C2\C=CC(=O)c3ccccc32)cc1,.,6,93*,.,.,1.7*
Cc1nn(CC(=O)Nc2ccc3c(c2)CCC3)c(C)c1[N+](=O)[O-],6,0,.,2,-2,.
CNCc1ccccc1Sc1ccc(O)c(O)c1,13,-1,88*,-1,6,3.3*
CN1C(=O)[C@@]2(C3=C(CCCC3=O)OC3=C2C(=O)OC2(CCCCC2)C3)c2ccccc21,.,.,.,.,-11,.
CN1C[C@]2(C=C3CCCCC3n3c(=O)n(-c4ccccc4)c(=O)n32)N(C(=O)OCc2ccccc2)C1=NC(=O)c1ccccc1 (stereo not given in full),.,.,.,.,8,.
COc1ccc(S[C@]2(C(=O)N(C)C)CC(=O)N[C@@H]2c2ccc(OC)cc2)cc1,.,.,.,.,-4,.
CCOc1ccccc1CNc1ccc(O)cc1,0,.,82*,-3,48*,23*
COc1ccccc1N1C(=O)Cc2ccccc2C1=O,-7,-3,31*,3,30*,11*
CCNc1ccccc1CP(=O)(c1ccccc1)c1ccccc1O (stereo not given),.,10,32*,.,0,2.2*
Cc1[nH]nc2c1C1(CCN(C(=O)c3ccccc3)CC1)C(C#N)=C(N)O2,2,-12,79*,3,-13,13*
CCCCCOP(=O)(OCCCCC)C1(NS(=O)(=O)c2ccccc2)C=CC(=O)c2ccccc21 (stereo not given),2,-3,81*,-4,14,6.7*
Cc1coc2c(C)c3oc(=O)c4c(c3cc12)CCCC4,-7,6,0,3,-5,.
CC(=O)c1c(Cl)nc2cccc3c2c1-c1ccccc1C3=O,0,-4,33*,-1,16,>12
Cn1c(SCC(=O)NCC2CCCO2)ncc(C(=O)Nc2ccc(Cl)cc2)c1=O (stereo not given),7,74,54*,0,-2,>38
c1ccn(-c2ccc(-c3noc(CCc4ccncc4)n3)cc2)c1,.,.,.,.,12,.
SMILES,GDH-TPI counter,Mtb bLac sens,RecA splice inh,Mtb FBA inh,CCHFV vOTU inh,GFP chromo cs
CCCCCCCCOC(=O)c1c(CSC(=N)N)n(C)c2cc(Br)c(OC(C)=O)cc12,13,94,90*,0,27,2.4*
COc1ccc(OC)c(C(c2c(C)[nH][nH]c2=O)c2c(C)[nH][nH]c2=O)c1,6,8,95*,0,11,0.43*
O=C(CSc1nc2ccccc2nc1N1CCCC1)N1CCN(C(c2ccccc2)c2ccccc2)CC1,.,.,.,.,-2,.
COc1ccc(-c2cn3cccnc3n2)cc1NC(=O)CC(C)C,23,-1,-1,20,-7,.
COc1ccc(CNS(=O)(=O)/C=C/c2ccc(F)cc2CNC(=O)OC(C)(C)C)cc1,.,.,.,.,9,.
CC(=O)N1CCN(c2ccc(N3CCN(C(C)=O)[C@@H](C)C3)c(C)c2)[C@H](C)C1,.,.,.,.,3,.
Cc1ccc(C2=NN(C(=O)CCl)C(c3cccs3)C2)o1 (stereo not given),3,100,74*,0,8,4.6*
O=C(COC(=O)C1CC(=O)N(Cc2ccco2)C1)c1ccc(OC(=O)c2ccco2)cc1 (stereo not given),-3,-1,35*,2,1,>38
c1ccc2c(c1)[nH]c1ccccc12,-8,-5,3,0,-3,.
Cc1nc2ccc(-c3nc4cc(N)ccc4o3)cc2[nH]1,21,-1,-4,12,-31,.
COc1ccccc1-c1ccc2c(c1)[C@@H]1C[C@H]3[C@@H](CN1CC2)[C@H](C)ON3C,.,.,.,.,1,.
CCOC(=O)[C@]12CCCC=C1N(CCc1ccc(Cl)cc1)C(=O)[C@@H]2CC(=O)NCCC(C)C,.,.,.,.,9,.
CCOCCCn1c(=N)c(C(=O)NCc2ccc3c(c2)OCO3)cc2c(=O)n3cccc(C)c3nc21,10,50,-13,6,.,.
COc1cccc(Nc2c([N+](=O)[O-])cncc2[N+](=O)[O-])c1,4,90,54*,1,15,21*
O=C(CCl)N(Cc1ccccc1)c1ccccc1,-10,-5,73*,-4,0,24*
Cc1ccc(C(=O)Nc2nc(C(N)C(C)C)cs2)cc1 (stereo not given),5,.,.,-4,-2,.
CCCCCCCCN1C(=O)[C@@H](CC(=O)NCC23CC4CC(CC(C4)C2)C3)C[C@@]2(C(=O)OC)C1=C[C@H](C(C)C)O[C@@H]2C1CC1,.,.,.,.,26,.
Cn1c(/N=C/c2c(O)ccc3ccccc23)nc2ccccc21,-24,?,73*,2,22,9.1*
CCn1c(C(=O)O)c(CC(=O)N(C)c2ccc(OC)cc2OC)c2ccccc21,2,4,3,1,6,.
CC(C)=CCC/C(C)=C/COc1ccc2ccc(=O)oc2c1,28,13,2,15,-1,.
Cc1ccccc1CN1CCCCC(NC(=O)C2CCCCC2)C1=O (stereo not given),.,.,.,.,2,.
O=[N+]([O-])c1ccc(Oc2cccc(Br)c2)c2ccncc12,17,87,53*,-1,7,17*
N#Cc1c(OCC(=O)c2ccccc2)nc2c(c1-c1ccco1)CCc1ccccc1-2,3,-4,4,12,2,.
CN1CCN(C(c2ccc(Cl)cc2)c2cc(Cl)c3cccnc3c2O)CC1 (stereo not given),2,63,79*,1,17,31*
O=[N+]([O-])c1cc(C=Nc2cccc3c(O)cccc23)ccc1Cl,.,27,64*,.,.,33*
C=CCN(C(=O)[C@@H](CCCC)[C@@H](O)c1ccc2ccccc2c1)c1ccccc1,.,.,.,.,12,.
